Reference: PubChem BioAssay AID1259422 (The Scripps Research Institute Molecular Screening Center, 2018)
“And” between values parts separate entries of the source, which are not always exact repeats. Equal values may be shown once. Among all 640,000 compounds or so, about 9,300 (1.5%) were called active. The sample holds actives, similar compounds and a random draw of the others, so the mix is not that of the screen. No stated cut-off is given here; in the data, active means inhibition above about 32%; inactive means the rest.

Assay: TEAD-YAP interaction inhibition, primary screen, TEAD-YAP interaction inhibitor project, luminescence, HEK-TIYL cells (AID 1259422);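 further: 0% = median of test compound wells and 100% = reference inhibitor wells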
Settings: TEAD-Gal4/YAP UAS-luciferase luminescence, at 9.12 µM, hits give high values

Row | Compound | inhibition
1 | Cc1cc(C)c(S(=O)(=O)N2CCOCC2)c(C)c1[N+](=O)[O-] | -0.25% (inactive)
2 | COc1ccc(CCNc2ncnc3nc(Nc4ccc(N5CCOCC5)cc4)[nH]c23)cc1 | 20.2% (inactive)
3 | CCC(OC(=O)C(CCSC)NC(=O)c1ccccc1)C(=O)Nc1ccc(S(N)(=O)=O)cc1 (centres undefined) | -0.22% (inactive)
4 | c1cncc(-n2cnc(-c3ccnc(Nc4ccc(N5CCOCC5)cc4)c3)n2)c1 | -10.2% (inactive)
5 | Cc1ccnc(NC(c2ccc(O)cc2)c2ccc3ccc(C)nc3c2O)c1 (centres undefined) | -16.1% (inactive)
6 | CCOC(=O)Nc1c(C(=O)OC)[nH]c2ccc(C)cc12 | -2.73% (inactive)
7 | Cc1nc(Oc2cc3sc(C)nc3c3sccc23)c2c3c(sc2n1)CCCC3 | 4.62% (inactive)
8 | CC(=O)Oc1ccc(/C=C2\N=C(c3ccccc3F)OC2=O)cc1 | -4.17% (inactive)
9 | Cc1ccc(S(=O)(=O)NC(C)Cc2cccs2)cc1 (centres undefined) | 5.37% (inactive)
10 | O=C(Nc1ccccc1F)c1oc2cccnc2c1NC(=O)C1CC1 | 2.6% (inactive)
11 | CCOc1ccccc1C(=O)NCc1ccc2c(c1)cc(C)n2C | 51.1% (active)
12 | Cc1cccc(N2CCN(C(=O)c3ccc4c(c3)C(=O)N(CCC3=CCCCC3)C4=O)CC2C)c1 (centres undefined) | -3.98% (inactive)
13 | COc1ccc(CCNc2nc(-c3c(C)noc3C)nc3c2ncn3Cc2ccc(C(F)(F)F)cc2)cc1 | 40.4% (active)
14 | CCC(C)NC(=O)c1ccc(S(=O)(=O)c2ccc(OC)cc2)c([N+](=O)[O-])c1 (centres undefined) | 32.4% (active)
15 | O=C(NCCOc1ccccc1)c1ccc2nc(NCCN3CCOCC3)sc2c1 | -44.4% (inactive)
16 | Cc1ccc(/C=C/C(=O)N2CCN(c3ccc([N+](=O)[O-])cc3)CC2)cc1 | 2.02% (inactive)
17 | O=C1c2ccccc2C(=O)N1c1cccc(Br)c1 | -1.81% (inactive)
18 | CCOc1cc(/C=C2/N=C(c3ccc(Cl)cc3)OC2=O)ccc1OCc1ccc(Cl)cc1 | -7.55% (inactive)
19 | Cc1cc(NCCCn2ccnc2)n2nc(C)c(-c3cccs3)c2n1 | -74.5% (inactive)
20 | O=C(NCCc1ccccc1)c1cc(Sc2ccccc2Cl)nc2ccccc12 | -11.2% (inactive)
21 | CCc1ccc(N/C(SCc2cccc([N+](=O)[O-])c2)=C(/C#N)C(=O)NCc2ccco2)cc1 | -0.35% (inactive)
22 | O=C(O)CCC(=O)N1CCC(c2nc3ccc(Cl)cc3[nH]2)CC1 | 1.09% (inactive)
23 | O=C1NC2(CCN(C(=O)C3CCN3C3CCCCC3)CC2)Nc2ccccc21 (centres undefined) | 7.24% (inactive)
24 | CN1CCN(c2ccc(-c3cc(Nc4ccc(N5CCOCC5)cc4)nc(N)n3)cc2)CC1 | 64.9% (active)

Row | Compound | inhibition
25 | O=C(Cn1cnc2ccccc21)N/N=C/c1ccc(Cl)c(Cl)c1 | 1.91% (inactive)
26 | COc1ccc(-c2noc(CNC(=O)c3ccc(Br)cc3)n2)cc1 | -8.01% (inactive)
27 | CC(C)C(O)c1ccc2c(c1)CN(Cc1cccc(OCCO)c1)CCO2 (centres undefined) | 1.92% (inactive)
28 | CN(C(=S)Nc1ccc(Cl)cc1)c1c(N)n(Cc2ccccc2)c(=O)[nH]c1=O | -0.81% (inactive)
29 | CC1=C(C(=O)OC(C)C)C(c2cccs2)C2=C(CC(c3ccco3)CC2=O)N1 (centres undefined) | 60.2% (active)
30 | COc1cc(OC)nc(Oc2cccnc2/C=N/Nc2ccccc2[N+](=O)[O-])n1 | -11.9% (inactive)
31 | CC1CN(c2nc3c(c(=O)[nH]2)CCN(c2cnccn2)C3)CC(C)O1 (centres undefined) | 9.31% (inactive)
32 | Cc1ccc(-c2nc(-c3ccccc3Cl)no2)cc1 | -58.6% (inactive)
33 | COC(=O)c1sc(NC(=O)C2CCCCC2)c(C#N)c1C | 1.29% (inactive)
34 | COc1ccc(NC(=S)NNS(=O)(=O)c2ccc(NC(C)=O)cc2)cc1 | 43.9% (active)
35 | CCOc1ccccc1OCC(=O)OCc1ccccc1 | 2.74% (inactive)
36 | CC1=C(C#N)C(c2ccc(Cl)cc2Cl)C2=C(CC(c3ccccc3)CC2=O)N1 (centres undefined) | 11.3% (inactive)
37 | COc1ccc(OCCSc2nnc3nc(C)cc(C)n23)cc1 | 0.54% (inactive)
38 | COc1ccc(-c2nc3ncnc(Nc4ccccc4)c3[nH]2)cc1 | 0.52% (inactive)
39 | CC(C)CCNS(=O)(=O)c1ccc2[nH]c3nc4nc(-c5ccc(Br)cc5)cn4nc3c2c1 | 6.91% (inactive)
40 | CC(C)(C#N)OC(=O)Nc1cccc(Cl)c1 | -3.72% (inactive)
41 | c1cc(-c2nc3c(c(N4CCCCC4)n2)CNCC3)ccn1 | -3.63% (inactive)
42 | Cc1cc(Cl)ccc1NC(=O)COc1ccc([N+](=O)[O-])cc1 | -9.13% (inactive)
43 | CCC(=O)Nc1ccccc1-c1nnn(CC(=O)Nc2ccc(CC)cc2)n1 | 12.7% (inactive)
44 | O=C(COc1ccc(Cl)cc1)Nc1ncc(Cc2ccc(F)cc2)s1 | 5.3% (inactive)
45 | Cc1ccsc1C(=O)NCC1CCC2(CCN(C(=O)c3ccc(F)cc3)CC2)O1 (centres undefined) | -0.6% (inactive)
46 | COc1cccc(C=Nc2ccc(N)c(Cl)c2)c1O | 6.6% (inactive)
47 | COc1cccc(-c2cnn3c(N4CCC(O)CC4)ccnc23)c1 | 21.5% (inactive)
48 | Nc1nc(Cn2c(-c3nonc3N)nc3ccccc32)nc(N2CCCCC2)n1 | 5.35% (inactive)

Row | Compound | inhibition
49 | Cc1c(C2=N/C(=C/c3cccc(Cl)c3Cl)C(=O)O2)cccc1[N+](=O)[O-] | -5.1% (inactive)
50 | Cc1ccc(NC(=O)c2ccccc2Br)cc1C | -49% (inactive)
51 | Cc1ccc2oc(=O)c3cnn(CC(=O)N4CCN(c5ccccn5)CC4)c3c2c1 | 1.66% (inactive)
52 | c1ccc(OCCn2ncc3c(N4CCCC4)ncnc32)cc1 | 81% (active)
53 | Cn1c(=O)c(=O)n(C)c2cc(S(=O)(=O)N3CCCc4ccccc43)ccc21 | -1.32% (inactive)
54 | Cc1c(Cl)cccc1N1C(=O)C2C3CCC(C3)C2C1=O (centres undefined) | 3.02% (inactive)
55 | COc1ccc(-c2ccc(C(=O)NC3CC3)s2)cn1 | 40.7% (active)
56 | CCN(CC)CCNC(=O)c1ccc(Nc2cc(Nc3ccccc3C(=O)NC)c(C(F)(F)F)cn2)nc1 | 96.8% (active)
57 | COc1cc(OC)c(-n2c(C)cc(/C=C3/C(=N)N4C=CSC4=NC3=O)c2C)cc1Cl | -0.88% (inactive)
58 | CCOC(=O)C1CCCCN1Cc1cc(Br)ccc1O (centres undefined) | 7.45% (inactive)
59 | Cc1ncn(-c2ccc(Nc3nccc(N4CCc5[nH]ncc5C4)n3)cc2)n1 | 49.9% (active)
60 | COc1ccc2nc3oc(C(=O)NC4CC4)cc3cc2c1 | -62.4% (inactive)
61 | O=C(Nc1ccc(-c2nc3cccnc3s2)cc1)C1CCCC1 | 51.9% (active)
62 | COc1ccc(CNC(=O)CCc2c(C)nc3cc(-c4ccccc4)nn3c2C)cc1 | 2.84% (inactive)
63 | CCCCOc1ccc(NS(=O)(=O)c2cc(F)ccc2OC)cc1 | 1.6% (inactive)
64 | CCOC(=O)c1c(NC(=O)c2cc([N+](=O)[O-])ccc2Cl)sc(-c2ccccc2)c1C | 8.37% (inactive)
65 | Cc1ccc(N=C2NC(=O)/C(=C\c3ccc(-c4ccccc4[N+](=O)[O-])o3)S2)c(C)c1 | -2.23% (inactive)
66 | Cc1nc(N2CCC(NCC(F)(F)F)CC2)nc2cc3c(cc12)CCC3 | -15.4% (inactive)
67 | O=C(Nc1sc2c(c1C(=O)O)CCCC2)c1cc2ccccc2o1 | 50.1% (active)
68 | CCOc1ccc2c(=O)c(-c3ccc4c(c3)OCCCO4)c(C)oc2c1 | -7.66% (inactive)
69 | CC(=O)C1=C(c2ccc(C(C)(C)C)cc2)N(C(C)=O)n2cnnc2S1 | 84% (active)
70 | COc1ccc(C(=O)NCC(=O)NNc2ncnc(N)c2[N+](=O)[O-])c(OC)c1 | 11.1% (inactive)
71 | O=C1NC2(CCN(C(=O)c3cccc4cccnc34)CC2)Nc2ccc(Cl)cc21 | 77.2% (active)
72 | O=S(=O)(c1ccc2c(c1)OCCCO2)N1CCCc2ccccc21 | 63.8% (active)

Row | Compound | inhibition
73 | COC(=O)C1=C(C)N(CC2CCCO2)C(=O)/C1=C\c1cc(C)n(-c2cccc(C)c2)c1C (centres undefined) | 0.89% (inactive)
74 | COc1ccc(/C=C/C(=O)NCCOc2ccc(Cl)cc2)cc1OC | -6.87% (inactive)
75 | CCC(C)c1ccc(OCC(=O)NCc2ccco2)cc1 (centres undefined) | -13.8% (inactive)
76 | CCOCCCNC(=O)C1CCC(=O)N1C1CCCCC1 (centres undefined) | -0.7% (inactive)
77 | CCN(CC)CCNC(=O)c1ccc(Nc2cc(Nc3ccccc3C(=O)NC)c(C(F)(F)F)cn2)c(C)c1 | 84.7% (active)
78 | Cc1ccc2[nH]c3c(=O)n(N)cnc3c2c1 | -5.24% (inactive)
79 | CC(NC(=O)CCc1ccccc1)c1nnc2n1CCN(Cc1cccc(F)c1F)CC2 (centres undefined) | -34.9% (inactive)
80 | Cc1ccc(C2=Nc3ccccc3N=C(c3ccc(C(C)(C)C)cc3)C2)c(O)c1 | 38.6% (active)
81 | O=C(Nc1cccc(N2CCC(NCCc3ccco3)CC2)c1)c1ccncc1 | -5.63% (inactive)
82 | O=C(CSc1nc(=O)[nH]c2c1CCC2)N1CCCCCC1 | 1.26% (inactive)
83 | CCOc1cc(/C=C2\SC(=S)NC2=O)cc(Br)c1OC | -5.88% (inactive)
84 | COc1cccc(-n2cc(CN(C)C3CCC(=O)N(Cc4ccccc4F)CC3)cn2)c1 (centres undefined) | 8.57% (inactive)
85 | COc1ccc2nc(NC(=O)CSc3nnnn3-c3ccccc3)sc2c1 | 8.33% (inactive)
86 | COc1cccc(/C=C(\C#N)c2nn(CCO)c(N)c2C#N)c1OCc1ccc(Cl)cc1Cl | 2.5% (inactive)
87 | CC[C@]1(O)CC2CN(CCc3c([nH]c4ccccc34)[C@@](C(=O)OC)(c3cc4c(cc3OC)N(C=O)[C@H]3[C@@](O)(C(=O)OC)[C@H](OC(C)=O)[C@]5(CC)C=CCN6CC[C@]43[C@@H]65)C2)C1 (some centres undefined) | 50.8% (active) and 57.9% (active) and 55.9% (active)
88 | Cc1ccc(S(=O)(=O)n2nc(C#N)c(C#N)c2N)cc1 | -5.77% (inactive)
89 | CCOc1ccccc1-n1c(=S)sc2c(=O)n(-c3ccccc3C)c(SCC#N)nc21 | -7.3% (inactive)
90 | COc1cccc(/C=N/NC(=O)/C(=C/c2ccccc2)NC(=O)c2ccccc2)c1O | 21.1% (inactive)
91 | COc1ccc(C2C3=C(CC(C)(C)CC3=O)N(CCc3ccccc3)C3=C2C(=O)CC(C)(C)C3)cc1 | 4.3% (inactive)
92 | O=C(Cn1cnc2c(nnn2-c2cccc(F)c2)c1=O)N1CCCCC1 | 6.15% (inactive)
93 | Cc1ccc2nc(-c3cccc(NC(=O)c4cc([N+](=O)[O-])ccc4Br)c3)oc2c1 | 6.62% (inactive)
94 | Oc1ccc(/C=N/Nc2ccccc2Cl)c(O)c1O | -1.62% (inactive)
